Source: PubChem BioAssay (Tox21)
Results filed as inconclusive are left out. Activity calls are given as the source filed them. Unless noted, calls come from the whole dose curve; as a rule, active = well fitted curve in the direction sought with a large enough effect in the repeat runs; inconclusive = weak or mixed curves; inactive = no such curve, though single readings can be large; an effect the other way counts as inactive or inconclusive.

What was measured:
[1] = biological target: Retinoic acid receptor RXR-alpha (Homo sapiens) (UniProt P19793); test: qHTS assay to identify small molecule agonists of the RXR signaling pathway (AID 1159527; calls by dose curve; note: nearly all actives have a fitted effect of over 35% in size)
In short: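 Read-out: beta-lactamase FRET ratio (405 nm excitation, 460 and 530 nm emission) after 2 hr substrate loading at room temperature. Cells were RXR-alpha-UAS-bla HEK 293T treated with compounds for 16 hr in 2% charcoal-stripped FBS medium.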

[2] = qHTS assay to identify small molecule agonists of the RXR signaling pathway - cell viability counter screen (AID 1159529); note: series mostly up to about 77 µM; nearly all actives have a fitted effect of over 50% in size
In short: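 HEK 293T RXRa-bla cells, 2% CS-FBS; 5 h settle; cpd 16 h 37 C, 5% CO2; CellTiter-Glo 30 min RT, luminescence. Tetraoctyl ammonium bromide as positive control.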

[3] = qHTS assay to identify small molecule antagonists of the retinoid acid receptor (RAR) signaling pathway - cell viability counter screen (AID 1159551); note: nearly all actives have a fitted effect of over 35% in size
In short: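 Cytotoxicity counter screen in C3RL4 cells: 6 h compound exposure with 1 uM retinol (final), viability from cellular ATP by luminescence.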

[4] = qHTS assay to identify small molecule antagonists of the retinoic acid receptor (RAR) signaling pathway (AID 1159552; note: nearly all actives have a fitted effect of over 50% in size)
In short: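 Cells of the C3RL4 line were seeded, incubated overnight, then dosed with compounds in DMSO followed immediately by retinol (1 uM final). Six hours later luciferase detection reagent went in; signal was measured after 30 min at RT.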

[5] = qHTS assay to identify small molecule agonists of the retinoic acid receptor (RAR) signaling pathway (AID 1159553); note: potency is the fitted concentration of half-maximal effect
In short: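 Agonist activity was scored in C3RL4 cells bearing a retinoic acid response element luciferase construct. Cells were treated with compounds for 6 hr at 37 C, and luciferase signal was measured as luminescence.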

[6] = qHTS assay to identify small molecule antagonists of the estrogen related receptor (ERR) signaling pathway from Tox21 library - cell viability counter screen (AID 1224834); note: nearly all actives have a fitted effect of over 30% in size
In short: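 Cytotoxicity of test substances is gauged in the same ERR cells used for the antagonist screen, after 17.5 h of compound treatment at 37 C, by CellTiter-Fluor fluorescence measured after 30 min.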

[7] = biological target: Luciferin 4-monooxygenase (Photinus pyralis) (UniProt P08659); test: qHTS assay to identify small molecule inhibitors of firefly luciferase (AID 1224835); note: nearly all actives have a fitted effect of over 25% in size; note: potency is the fitted concentration of half-maximal effect
In short: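 Biochemical qHTS: compounds run as interplate titrations against purified firefly enzyme, with D-luciferin and ATP each at its KM concentration. Light output recorded by CCD imaging.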

[8] = qHTS assay to identify small molecule agonists of the constitutive androstane receptor (CAR) signaling pathway - cell viability counter screen (AID 1224836); note: series mostly up to about 92 µM; nearly all actives have a fitted effect of over 45% in size
In short: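 HepG2-CYP2B6-hCAR, 2500 cells/well, 4 h pre-incubation; cpd 15 conc + PK11195 0.75 uM final; 23 h, 37 C/5% CO2; CellTiter-Fluor, fluorescence.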

[9] = qHTS assay to identify small molecule antagonists of the constitutive androstane receptor (CAR) signaling pathway - cell viability counter screen (AID 1224837); note: series mostly up to about 92 µM; nearly all actives have a fitted effect of over 45% in size
In short: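 Multiplexed cytotoxicity read-out for the CAR antagonist screen: double-stable HepG2-CYP2B6-hCAR cells co-treated with 50 nM CITCO (final) and compound over 15 concentrations, incubated 23 hr, then assessed by CellTiter-Fluor fluorescence.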

[10] = biological target: Nuclear receptor subfamily 1 group I member 3 (Homo sapiens) (UniProt Q14994); test: qHTS assay to identify small molecule antagonists of the constitutive androstane receptor (CAR) signaling pathway (AID 1224838); note: nearly all actives have a fitted effect of over 40% in size
In short: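 Compounds were titrated across 15 concentrations onto HepG2 cells double-stably expressing hCAR and a CYP2B6-2.2kb reporter, together with 50 nM CITCO (final). After 24 h at 37 C, luciferase activity was measured by luminescence.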

[11] = biological target: Nuclear receptor subfamily 1 group I member 3 (Homo sapiens) (UniProt Q14994); test: qHTS assay to identify small molecule agonists of the constitutive androstane receptor (CAR) signaling pathway (AID 1224839);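 note: HepG2 cells stably carrying human CAR and a CYP2B6 luciferase reporter; series mostly up to about 92 µM; nearly all actives have a fitted effect of over 15% in size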
In short: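 HepG2-CYP2B6-hCAR cells, 2500/well, 4 h pre-incubation; compounds 15 conc.; PK11195 0.75 uM final; 24 h, 37 C/5% CO2; ONE-Glo luciferase read.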

[12] = qHTS assay to identify small molecule antagonists of the estrogen related receptor signaling pathway with the pleiotropic PPARgamma coactivator (PGC) from Tox21 10K library - cell viability counter screen (AID 1224840; active = well fitted cell-killing curve with a large enough effect in the repeat runs, not every such curve was filed as active; note: nearly all actives have a fitted effect of over 40% in size)
In short: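 Step one, plate 2,000 PGC/ERR cells per well; step two, incubate 6 h at 37 C/5% CO2; step three, pin-transfer compounds; step four, incubate 17.5 h; step five, add CellTiter-Fluor and read fluorescence after 30 min.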

[13] = qHTS assay to identify small molecule antagonists of the estrogen related receptor signaling pathway with the pleiotropic PPARgamma coactivator (PGC) from Tox21 10K library (AID 1224841; call rule not given here; note: series mostly up to about 92 µM; actives are mostly falling curves and most rising ones were filed inactive; nearly all actives have a fitted effect of over 50% in size)
In short: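 Antagonism in this quantitative HTS is taken from loss of luciferase signal in PGC/ERR cells. Cells (2,000/well) are treated with compounds in DMSO after a 6 h settling period and read by One-Glo luminescence after 18 h.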

[14] = qHTS assay to identify small molecule agonists of the estrogen related receptor signaling pathway with the pleiotropic PPARgamma coactivator (PGC) from Tox21 10K library (AID 1224842); note: nearly all actives have a fitted effect of over 15% in size
In short: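 PGC/ERR reporter cell line, 2,000 cells per well, incubated 6 h at 37 C before 23 nL compound in DMSO was added. After 18 h at 37 C, One-Glo luminescence read following 30 min at room temperature.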

[15] = qHTS assay to identify small molecule agonists of the hypoxia (HIF-1) signaling pathway - cell viability counter screen (AID 1224844; calls by dose curve; note: nearly all actives have a fitted effect of over 50% in size)
In short: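 Tox21 10K compounds were added to HRE-bla ME-180 cells (0.5% dialyzed FBS) and incubated 17 hrs at 37C; ATP-based CellTiter-Glo luminescence then reported cell viability in the same wells.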

[16] = qHTS assay to identify small molecule agonists of H2AX (AID 1224845; active = well fitted activation curve with a large enough effect in the signal ratio in the repeat runs, not every such curve was filed as active; the % refers to the signal ratio)
In short: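 Wild-type CHO-K1 cells, plated overnight, exposed 3hr at 37C to 15 concentrations (0.76% DMSO final). Lysed, then HTRF anti-pH2AX (S139) cryptate and anti-H2AX-d2 antibodies, 24 hr room temperature; 665/620 nm emission read.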

[17] = qHTS assay to identify small molecule agonists of H2AX - cell viability counter screen (AID 1224847; calls by dose curve; note: top concentration of the series differs between compounds; nearly all actives have a fitted effect of over 30% in size)
In short: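 Cells plated first: CHO-K1, 1000 per well in 10% FBS medium, incubated overnight at 37C. Then 15-point compound titration added (final DMSO 0.76%) for 3 hr. Finally CellTiter-Glo added and luminescence read.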

[18] = qHTS assay to identify small molecule antagonists of the estrogen related receptor (ERR) signaling pathway from Tox21 library (AID 1224848); note: nearly all actives have a fitted effect of over 50% in size
In short: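 ERR reporter cell line (from NTP) seeded 2,000 cells/well, rested 6 h at 37 C/5% CO2, then pin-dosed with compounds in DMSO. After 18 h at 37 C, ONE-Glo added; luminescence read after 30 min at room temperature.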

[19] = biological target: Thyrotropin receptor (Homo sapiens) (UniProt P16473); test: qHTS assay to identify small molecule agonists of the thyroid stimulating hormone receptor (TSHR) signaling pathway (AID 1224843; calls by dose curve; note: nearly all actives have a fitted effect of over 45% in size)
In short: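 TSHR-HEK293 cells in agonist mode, 30 min room-temperature step, then cAMP measured by competitive HTRF (cAMP-d2 with anti-cAMP cryptate) after 1 h at room temperature. Tested at 15 concentrations in triplicate.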

[20] = qHTS assay to identify small molecule agonists of the hypoxia (HIF-1) signaling pathway (AID 1224846; active = well fitted activation curve with a large enough effect in the signal ratio in the repeat runs, not every such curve was filed as active; the % refers to the signal ratio)
In short: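 Steps: seed ME-180 HRE-bla cells (2,000/well, 0.5% dialyzed FBS); incubate 5 hrs at 37C; pin-transfer compounds or DMSO; incubate 17 hrs; add LiveBLAzer B/G substrate CCF4-AM; measure reporter activation by FRET.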

Measured: Potency

Sequence of Thyrotropin receptor (Homo sapiens) (P16473 whole entry, looked up): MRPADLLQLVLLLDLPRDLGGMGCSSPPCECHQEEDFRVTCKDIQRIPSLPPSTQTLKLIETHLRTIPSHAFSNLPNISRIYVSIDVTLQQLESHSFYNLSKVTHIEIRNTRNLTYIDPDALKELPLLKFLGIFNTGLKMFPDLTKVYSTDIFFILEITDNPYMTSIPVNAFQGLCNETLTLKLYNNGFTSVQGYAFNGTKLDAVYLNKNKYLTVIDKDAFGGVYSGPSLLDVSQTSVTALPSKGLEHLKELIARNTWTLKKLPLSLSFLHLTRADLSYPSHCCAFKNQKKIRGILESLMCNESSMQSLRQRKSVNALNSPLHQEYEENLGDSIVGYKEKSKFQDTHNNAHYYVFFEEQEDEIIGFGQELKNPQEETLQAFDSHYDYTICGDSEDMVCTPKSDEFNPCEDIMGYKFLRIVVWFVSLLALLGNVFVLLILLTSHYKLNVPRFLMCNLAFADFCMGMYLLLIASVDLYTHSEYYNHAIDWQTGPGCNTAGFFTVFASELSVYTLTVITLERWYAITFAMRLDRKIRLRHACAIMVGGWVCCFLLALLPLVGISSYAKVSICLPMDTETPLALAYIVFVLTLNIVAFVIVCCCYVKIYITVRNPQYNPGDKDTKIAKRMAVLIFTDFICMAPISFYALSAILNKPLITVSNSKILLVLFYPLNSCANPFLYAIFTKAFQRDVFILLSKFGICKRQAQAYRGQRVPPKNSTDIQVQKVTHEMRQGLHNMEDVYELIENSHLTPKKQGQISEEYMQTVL
Sequence of Luciferin 4-monooxygenase (Photinus pyralis) (P08659 whole entry, looked up): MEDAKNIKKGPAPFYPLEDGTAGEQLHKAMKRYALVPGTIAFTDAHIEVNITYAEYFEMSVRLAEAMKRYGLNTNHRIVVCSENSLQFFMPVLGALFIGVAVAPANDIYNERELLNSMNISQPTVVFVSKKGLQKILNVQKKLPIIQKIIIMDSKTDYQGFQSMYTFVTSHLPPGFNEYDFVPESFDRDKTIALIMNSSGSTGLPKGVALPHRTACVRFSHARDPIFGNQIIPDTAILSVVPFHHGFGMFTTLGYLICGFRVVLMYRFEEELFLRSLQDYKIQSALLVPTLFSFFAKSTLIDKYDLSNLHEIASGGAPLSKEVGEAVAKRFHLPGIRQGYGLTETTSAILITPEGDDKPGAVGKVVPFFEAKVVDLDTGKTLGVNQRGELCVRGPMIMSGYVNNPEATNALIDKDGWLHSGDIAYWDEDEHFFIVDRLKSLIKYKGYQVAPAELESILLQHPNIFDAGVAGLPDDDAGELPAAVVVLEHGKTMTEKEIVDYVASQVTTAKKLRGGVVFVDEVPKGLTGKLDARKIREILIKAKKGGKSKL
Sequence of Retinoic acid receptor RXR-alpha (Homo sapiens) (P19793 whole entry, looked up): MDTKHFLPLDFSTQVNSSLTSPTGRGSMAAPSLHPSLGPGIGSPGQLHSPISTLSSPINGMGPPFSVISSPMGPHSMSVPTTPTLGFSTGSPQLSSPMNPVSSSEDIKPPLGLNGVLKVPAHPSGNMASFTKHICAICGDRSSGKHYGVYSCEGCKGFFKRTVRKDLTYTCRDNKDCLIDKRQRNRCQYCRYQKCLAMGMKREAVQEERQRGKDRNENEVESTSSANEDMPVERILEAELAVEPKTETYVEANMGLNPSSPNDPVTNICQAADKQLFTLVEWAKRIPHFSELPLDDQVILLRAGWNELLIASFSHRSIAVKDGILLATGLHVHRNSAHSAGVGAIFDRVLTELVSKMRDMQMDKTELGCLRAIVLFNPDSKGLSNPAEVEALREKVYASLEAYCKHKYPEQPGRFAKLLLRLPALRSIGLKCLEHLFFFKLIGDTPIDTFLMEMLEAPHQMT
Sequence of Nuclear receptor subfamily 1 group I member 3 (Homo sapiens) (Q14994 whole entry, looked up): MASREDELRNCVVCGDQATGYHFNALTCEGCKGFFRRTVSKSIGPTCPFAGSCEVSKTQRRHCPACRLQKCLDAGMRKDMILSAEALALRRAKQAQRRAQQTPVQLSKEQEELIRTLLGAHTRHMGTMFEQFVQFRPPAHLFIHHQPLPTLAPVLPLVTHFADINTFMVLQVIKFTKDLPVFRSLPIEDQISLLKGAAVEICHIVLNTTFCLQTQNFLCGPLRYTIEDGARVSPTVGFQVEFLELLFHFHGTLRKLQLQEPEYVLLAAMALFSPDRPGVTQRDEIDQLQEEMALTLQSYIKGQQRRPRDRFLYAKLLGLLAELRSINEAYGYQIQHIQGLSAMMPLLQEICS

CC(C)(C)NC[C@H](O)COc1cccc2c1CCCC2=O
not listed: [19] | [20]
inactive: all other assays above

CC(C)=CCC[C@@](C)(O)[C@H]1CC=C(C)CC1
not listed: [13] | [14] | [18]
inactive: all other assays above

O=C(Cn1ccnc1[N+](=O)[O-])NCc1ccccc1
not listed: [13] | [14] | [18]
inactive: all other assays above

Cn1c(=O)c2[nH]c(Br)nc2n(C)c1=O
not listed: [13] | [14] | [17] | [18]
inactive: all other assays above

CCC(=O)c1c(O)cc(O)cc1O
not listed: [13] | [18]
inactive: all other assays above

CC(C)CO
not listed: [13] | [14] | [17] | [18] | [20]
inactive: all other assays above

C/C=C(\C)C(=O)OCCc1ccccc1
active: [5] 27.3 µM | [7] 7.1 µM
not listed: [19]
inactive: all other assays above

O=Cc1ccccc1Cl
not listed: [19]
inactive: all other assays above

CCO[Si](CC)(OCC)OCC
not listed: [13] | [14] | [17] | [18]
inactive: all other assays above

CCCC(=O)OCCC(C)CCC=C(C)C (stereo unspecified)
not listed: [19] | [20]
inactive: all other assays above

CC(C)(CO)C(O)C(=O)NCCCO (stereo unspecified)
not listed: [13] | [16] | [20]
inactive: all other assays above

C=CCCCCCCCC
not listed: [13] | [14] | [18]
inactive: all other assays above

CC(=O)OCC(=O)Nc1cc(C#N)cc(NC(=O)COC(C)=O)c1Cl
not listed: [13] | [14] | [18]
inactive: all other assays above

CC(C)COC(=O)c1ccccc1
not listed: [13] | [14] | [18]
inactive: all other assays above
